The campaign covered roughly 4,100 compounds. About 1,600 (39%) were called active. Roughly 25% stayed inconclusive and do not appear here. The list shows a part of the results. Unmarked numbers belong to inactive results. The call rests on the fitted dose curve; in most records, active means well fitted inhibition curve with a large enough effect; inconclusive means small, poorly fitted or top-dose-only effect; inactive means no such curve, though single readings can be large or run the other way.
Test: qHTS Validation assay for Inhibitors of Plasmodium falciparum Dd2 growth in vitro; further: nearly all actives have a fitted effect of over 70% in size
Conditions: P. falciparum Dd2 in RBCs, SYBR Green growth, 72 h; series mostly up to 28.7 µM; activity change, negative = inhibition: at the top concentration
Summary of the method: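 P. falciparum Dd2-infected red blood cells (2.5% hematocrit, 0.3% parasitemia) grown 72 h at 37 °C under 5% O2 with compounds in a titration, 29 uM to 0.5 nM final. Growth read as SYBR Green-1 fluorescence after ~16 h lysis; artesunate 300 nM as positive control.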
For `CCOC(=O)c1c[nH]c2cc(OCC(C)C)c(OCC(C)C)cc2c1=O`, the Potency was 0.944 µM (active).
For `CC1CCN(C(=O)CSc2nnc3c(n2)[nH]c2ccc(F)cc23)CC1`, the “activity change, negative = inhibition” value was -11.3%.
With `CCOc1ccc2nc(N3CCN(C(=O)C(C)C)CC3)sc2c1` the “activity change, negative = inhibition” value was -11.4%.
For `CCN(CC)CCn1c(=N)n(CC(O)COc2ccccc2C)c2ccccc21` (stereo not given), the Potency was 3.35 µM (active).
For `CN(CC1CCN(CCc2ccc(Cl)cc2)CC1)C(=O)c1ccccc1C#N`, the “activity change, negative = inhibition” value was -11.9%.
For `CCOC(=O)Cn1c2c(c(=N)c3c1CCC3)CCCC2`, the “activity change, negative = inhibition” value was -23.5%.
In the case of `CCCCn1c2c(c(=N)c3c1CCC3)CCC2`, the Potency is reported as 8.41 µM (active).
With `COc1ccc(C2c3[nH]c4ccccc4c3C[C@H]3C(=O)N(C4CCN(Cc5ccccc5)CC4)CC(=O)N23)c(OC)c1` (stereo not given in full) the Potency was 2.37 µM (active).
With `Cc1cccc(CN2CCN(C(=O)CCl)CC2)c1` the Potency was 13.3 µM (active).
With `Cc1nc2c(c(-c3ccc(O)cc3)n1)CN(C(=O)c1cccc(Cl)c1)CC2` the “activity change, negative = inhibition” value was 1.23%.
For `CCOc1ccc(C2C(C(=O)Nc3ccccc3)=C(C)N=c3s/c(=C/c4cccc(OCC(=O)O)c4)c(=O)n32)cc1` (stereo not given), the Potency was 5.31 µM (active).
In the case of `CC1(Cc2ccc3c(c2)OCO3)CCCN(C(=O)c2ccccc2-n2cncn2)C1` (stereo not given), the “activity change, negative = inhibition” value is reported as -5.72%.
In the case of `Cc1nn(-c2ccccc2)c2c1C(O)n1c(nc3ccccc31)S2` (stereo not given), the Potency is reported as 5.31 µM (active).
For `Cc1nc(-c2ccccn2)nc(N(C)c2ccccc2)c1Cl`, the Potency was 5.31 µM (active).
In the case of `COc1ccccc1NC(=O)N1CC(=O)Nc2sc3c(c2C1c1ccccc1)CCCC3` (stereo not given), the Potency is reported as 15 µM (active).
With `Cc1ccc(CNC(=O)NCCc2ncc(C)n2Cc2ccc(F)cc2)cc1` the “activity change, negative = inhibition” value was -63.1%.
For `O=S(=O)(c1cccc(F)c1)N1CCC2(CC1)CC(Cc1nc(C3CC3)no1)CCO2` (stereo not given), the “activity change, negative = inhibition” value was -3.18%.
With `O=C1CC2(CCN(CC3CCCCC3)CC2)Oc2cc(Cl)ccc21` the Potency was 1.5 µM (active).
For `Cc1cn2nc(-c3nc(C4CCCN(C(=O)c5cccc(Cl)c5)C4)no3)cc2c(=O)[nH]1` (stereo not given), the “activity change, negative = inhibition” value was -16.5%.
With `Cc1ncc2n1C(=O)N(C1CCN(Cc3ccnn3C)CC1)C2` the “activity change, negative = inhibition” value was 41.7% [at 43.1 µM].
For `Cc1cc(Nc2ccc(Cl)cc2)nc(NCc2ccccc2)n1`, the Potency was 0.422 µM (active).
For `COc1cccc(NC(=O)CCc2c(C)nc3c4cccnc4nn3c2C)c1`, the “activity change, negative = inhibition” value was 5.09%.
In the case of `O=C(CN1CCC(n2nnc3cc(F)ccc32)CC1)Nc1ccccc1N1CCOCC1`, the Potency is reported as 5.31 µM (active).
In the case of `Cc1cc(NC(=O)CSc2ccc3nnc(-c4cccc(F)c4)n3n2)no1`, the Potency is reported as 5.96 µM (active).
In the case of `CC(C)C(=O)NCC1CN(Cc2ccccc2)C(=O)c2c(ccnc2-c2ccc(OCC(=O)O)cc2)O1` (stereo not given), the Potency is reported as 2.11 µM (active).
With `COc1ccc(N2CCN(Cc3cc4c(cc3O)CCC4)CC2)cc1` the Potency was 16.8 µM (active).
For `CCOc1cccc(/C=N/Nc2nc(N3CCCC3)nc(N3CCCC3)n2)c1O`, the “activity change, negative = inhibition” value was -13.7%.
For `COc1ccc(C(=O)N2CCCC(O)(CN3CCCC3)C2)cc1Cl` (stereo not given), the “activity change, negative = inhibition” value was -13.3%.
With `O=c1[nH]c(C2CCN(S(=O)(=O)/C=C/c3ccccc3)CC2)nc2c1nnn2Cc1ccc(F)cc1` the Potency was 13.3 µM (active).
For `Cc1nc(-c2ccc(Cl)cc2)sc1CCNC(=O)c1ccco1`, the “activity change, negative = inhibition” value was -10.7%.
With `CC(C)Cc1cc(CNc2nccc(-c3cc(C(=O)O)ccn3)n2)no1` the “activity change, negative = inhibition” value was 51.6%.
For `CCOC(=O)c1ccc(Nc2nnc(C(C)(C)C)c(=O)[nH]2)cc1`, the Potency was 13.3 µM (active).
In the case of `COc1ccc(C2=NOC3(CCN([S+](=O)([O-])c4cccc(OC)c4)C3)C2)cc1` (stereo not given), the “activity change, negative = inhibition” value is reported as 7.53%.
With `CCOC(=O)c1c(CN2CCCCC2)n(C)c2cc(Br)c(O)cc12` the Potency was 7.5 µM (active).
In the case of `CC(=O)NCCc1ncc(C)n1C1CCCCCC1`, the “activity change, negative = inhibition” value is reported as -24.6%.
In the case of `O=C(CCS(=O)(=O)c1cc(Br)cc2c1N(C(=O)C1CC1)CC2)Nc1ccc(Br)cc1F`, the Potency is reported as 3.35 µM (active).
In the case of `COc1cnc(-c2ccccn2)nc1NC(C)C`, the Potency is reported as 5.31 µM (active).
With `Cc1ccsc1C(=O)N1CC(Oc2ccc(-c3nc(-c4ccccc4)no3)cc2)C1` the “activity change, negative = inhibition” value was 4.37%.
In the case of `CCOC(=O)c1c(N)sc2c1CCN(Cc1ccccc1)C2`, the Potency is reported as 5.31 µM (active).
For `O=C(NCC1CC1)c1cccc(OC2CN(Cc3cc(F)c(F)c(F)c3)C2)c1`, the “activity change, negative = inhibition” value was -6.52%.
With `COc1cc2c(C(=O)N3CCN(c4cc(Cl)ccc4C)CC3)cn(CC(C)C)c(=O)c2cc1OC` the Potency was 15 µM (active).
With `CCOc1ccc(C(=O)Nc2cccc(NC(=O)c3ccc(C(C)(C)C)cc3)c2)cc1Br` the “activity change, negative = inhibition” value was 1.12%.
In the case of `COc1ccccc1Cc1nc2ccccc2nc1SCC(=O)NCc1ccccc1Cl`, the Potency is reported as 2.11 µM (active).
For `O=C(/C=C/c1ccccc1)Nc1cccc(C(=O)O)c1`, the “activity change, negative = inhibition” value was 36.5%.
In the case of `Cc1noc(C)c1-c1cc2cc(CN(C)C)oc2c(NCCc2ccccc2)n1`, the Potency is reported as 13.7 µM (active).
On the % scale 0 is the no-effect control and ±100 the full control effect; potency means the concentration at half of the fitted maximal effect.
